Assay results published in PubChem BioAssay AID1159580 (chemical genetic matrix, 2015).
Out of some 5,500 compounds screened, about 2,000 (36%) were called active. Not shown: some 18% with an inconclusive outcome. Cut-off read from the data, not from the text of the source: active = normalized growth mostly below about 0.91 (no sharp cut-off); inconclusive = no clear call, values can overlap the other calls; inactive = mostly above about 0.92. The list shows a part of the results.

Assay: chemical genetic growth profiling, strain panel (AID 1159580);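 note: tested at 20 µM; growth read once vehicle control cultures reached saturation at 30 °C; 1 = growth at the plate median or of vehicle wells; lower values mean less growth of the strain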
Conditions: growth OD

Measured: normalized growth

NC1(C(=O)O)CCCC1
inactive: S. cerevisiae deletion strains, locus YJR075W, strain HOC1, hits give low values 0.997 | S. cerevisiae deletion strains, locus YKL009W, strain mrt4, hits give low values 0.993 | S. cerevisiae deletion strains, locus YKL068W, hits give low values 1 | S. cerevisiae deletion strains, locus YKL085W, strain MDH1 (second series), hits give low values 0.996 | S. cerevisiae deletion strains, locus YKL085W, strain MDH1, hits give low values 0.996 | S. cerevisiae deletion strains, locus YKL160W, strain elf1, hits give low values 1.02 | S. cerevisiae deletion strains, locus YKL190W, strain CNB1, hits give low values 1.01 | S. cerevisiae deletion strains, locus YKR001C, strain vps1, hits give low values 0.998 | S. cerevisiae deletion strains, locus YKR026C, strain gcn3, hits give low values 1.02 | S. cerevisiae deletion strains, locus YKR091W, strain srl3, hits give low values 1.01 | S. cerevisiae deletion strains, locus YLL001W, strain dnm1, hits give low values 1.03 | S. cerevisiae deletion strains, locus YLL026W, hits give low values 1.01 | S. cerevisiae deletion strains, locus YLL041C, strain sdh2, hits give low values 1.02 | S. cerevisiae deletion strains, locus YLR027C, strain aat2, hits give low values 1.02 | S. cerevisiae deletion strains, locus YLR039C, strain RIC1, hits give low values 0.971 | S. cerevisiae deletion strains, locus YLR058C, strain SHM2, hits give low values 1.01 | S. cerevisiae deletion strains, locus YLR102C, strain apc9, hits give low values 1 | S. cerevisiae deletion strains, locus YLR113W, strain HOG1, hits give low values 1.06 | S. cerevisiae deletion strains, locus YLR221C, strain rsa3, hits give low values 0.994 | S. cerevisiae deletion strains, locus YLR258W, strain gsy2, hits give low values 1.02 | S. cerevisiae deletion strains, locus YLR262C, strain YPT6 (second series), hits give low values 1.04 | S. cerevisiae deletion strains, locus YLR262C, strain YPT6, hits give low values 1.02 | S. cerevisiae deletion strains, locus YLR268W, strain sec22, hits give low values 1.01 | S. cerevisiae deletion strains, locus YLR320W, strain mms22, hits give low values 1.03 | S. cerevisiae deletion strains, locus YLR330W, strain CHS5, hits give low values 1 | S. cerevisiae deletion strains, locus YLR342W, strain FKS1 (second series), hits give low values 1 | S. cerevisiae deletion strains, locus YLR342W, strain FKS1, hits give low values 1.02 | S. cerevisiae deletion strains, locus YLR357W, strain rsc2, hits give low values 1.02 | S. cerevisiae deletion strains, locus YLR370C, strain arc18, hits give low values 1.02 | S. cerevisiae deletion strains, locus YLR371W, strain rom2, hits give low values 1 | S. cerevisiae deletion strains, locus YLR384C, strain iki3, hits give low values 1.02 | S. cerevisiae deletion strains, locus YLR418C, strain cdc73, hits give low values 0.992 | S. cerevisiae deletion strains, locus YML016C, strain PPZ1, hits give low values 1 | S. cerevisiae deletion strains, locus YML032C, strain rad52, hits give low values 0.995 | S. cerevisiae deletion strains, locus YML120C, strain ndi1, hits give low values 1.03 | S. cerevisiae deletion strains, locus YML124C, strain tub3, hits give low values 0.998 | S. cerevisiae deletion strains, locus YMR058W, strain fet3, hits give low values 1.02 | S. cerevisiae deletion strains, locus YMR078C, strain ctf18, hits give low values 0.998 | S. cerevisiae deletion strains, locus YMR125W, strain sto1, hits give low values 1.05 | S. cerevisiae deletion strains, locus YMR129W, hits give low values 1.02 | S. cerevisiae deletion strains, locus YMR205C, strain PFK2, hits give low values 1.03 | S. cerevisiae deletion strains, locus YMR223W, strain ubp8, hits give low values 1.01 | S. cerevisiae deletion strains, locus YMR231W, strain pep5, hits give low values 1.02 | S. cerevisiae deletion strains, locus YMR307W, strain GAS1, hits give low values 1.01 | S. cerevisiae deletion strains, locus YNL067W, strain RPL9B, hits give low values 1 | S. cerevisiae deletion strains, locus YNL071W, strain lat1, hits give low values 1.02 | S. cerevisiae deletion strains, locus YNL128W, strain TEP1, hits give low values 1.02 | S. cerevisiae deletion strains, locus YNL183C, strain NPR1, hits give low values 0.946 | S. cerevisiae deletion strains, locus YNL209W, strain ssb2, hits give low values 1.01 | S. cerevisiae deletion strains, locus YNL233W, strain BNI4, hits give low values 0.991 | S. cerevisiae deletion strains, locus YNL248C, strain rpa49, hits give low values 1 | S. cerevisiae deletion strains, locus YNL250W, strain rad50, hits give low values 1.02 | S. cerevisiae deletion strains, locus YNL271C, strain bni1, hits give low values 0.998 | S. cerevisiae deletion strains, locus YNL298W, strain CLA4, hits give low values 1.01 | S. cerevisiae deletion strains, locus YNL307C, strain MCK1, hits give low values 0.996 | S. cerevisiae deletion strains, locus YNL322C, strain KRE1 (second series), hits give low values 1.01 | S. cerevisiae deletion strains, locus YNL322C, strain KRE1, hits give low values 1.01 | S. cerevisiae deletion strains, locus YNR049C, strain mso1, hits give low values 1.01 | S. cerevisiae deletion strains, locus YNR052C, strain pop2, hits give low values 1.01 | S. cerevisiae deletion strains, locus YOL006C, strain TOP1, hits give low values 0.987 | S. cerevisiae deletion strains, locus YOL012C, strain htz1 0.665 | S. cerevisiae deletion strains, locus YOL147C, strain pex11, hits give low values 0.993 | S. cerevisiae deletion strains, locus YOR001W, strain rrp6, hits give low values 1.03 | S. cerevisiae deletion strains, locus YOR061W, strain CKA2, hits give low values 1.01 | S. cerevisiae deletion strains, locus YOR069W, strain VPS5, hits give low values 1.01 | S. cerevisiae deletion strains, locus YOR070C, strain gyp1, hits give low values 1.02 | S. cerevisiae deletion strains, locus YOR080W, strain dia2, hits give low values 1.02 | S. cerevisiae deletion strains, locus YOR083W, strain WHI5, hits give low values 1.03 | S. cerevisiae deletion strains, locus YOR106W, strain vam3, hits give low values 1.02 | S. cerevisiae deletion strains, locus YOR136W, strain idh2, hits give low values 0.998 | S. cerevisiae deletion strains, locus YOR144C, strain elg1, hits give low values 0.997 | S. cerevisiae deletion strains, locus YOR184W, strain ser1, hits give low values 0.996 | S. cerevisiae deletion strains, locus YOR231W, strain MKK1, hits give low values 1.04 | S. cerevisiae deletion strains, locus YOR265W, strain rbl2, hits give low values 1.01 | S. cerevisiae deletion strains, locus YOR270C, strain vph1, hits give low values 1.07 | S. cerevisiae deletion strains, locus YOR290C, strain snf2, hits give low values 1.02 | S. cerevisiae deletion strains, locus YOR316C, strain cot1, hits give low values 1 | S. cerevisiae deletion strains, locus YPL051W, strain arl3, hits give low values 1.03 | S. cerevisiae deletion strains, locus YPL055C, strain LGE1, hits give low values 1.03 | S. cerevisiae deletion strains, locus YPL078C, strain atp4, hits give low values 1.04 | S. cerevisiae deletion strains, locus YPL106C, strain sse1, hits give low values 1.02 | S. cerevisiae deletion strains, locus YPL240C, strain hsp82, hits give low values 1.01 | S. cerevisiae deletion strains, locus YPL256C, strain CLN2, hits give low values 1.04 | S. cerevisiae deletion strains, locus YPR119W, strain clb2, hits give low values 0.998 | S. cerevisiae deletion strains, locus YPR141C, strain kar3, hits give low values 0.991 | S. cerevisiae deletion strains, locus YPR163C, strain tif3, hits give low values 1 | S. cerevisiae deletion strains, locus YPR167C, strain met16, hits give low values 0.992 | S. cerevisiae deletion strains, strain wtn01, hits give low values 0.994 | S. cerevisiae strains, strain wild type, hits give low values 1.01
